HT1080-NT tox: qHTS for induction of synthetic lethality in tumor cells producing 2HG: qHTS for the HT-1080-NT fibrosarcoma cell line | HT-1080-NT fibrosarcoma viability, CellTiter-Glo ATP luminescence, 48 h | Potency, µM (highest dose often 46.1 µM), inactives show top-dose activity, negative = less viability, hits mostly cytotoxic | 360,000 tested, 1.6% active | AID 686970, 2013;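 also: NT is the 2HG producing partner of a matched IDH1 knockdown line; 0% = DMSO-treated cells and -100% = media-only wells without cells; nearly all actives have a fitted effect of over 55% in size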
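Read-out is CellTiter-Glo luminescence after 10 minutes at room temperature, following 48 hours' compound treatment of HT-1080-NT cells (750 cells/well, RPMI, 5% FBS, 37 degrees C).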
S2 tox: Viability Counterscreen for Primary qHTS for Inhibitors of ATXN expression. S2 cells (HEK-293 line with an ATXN2-luciferase reporter) viability, CellTiter-Fluor protease fluorescence, 24 h. Potency, µM (series often up to 56.7 µM), usual class: cytotoxic. 400,000 tested, 0.49% active; also: nearly all actives have a fitted effect of over 40% in size
KB-3-1 tox: qHTS assay for MDR1-selective chemotherapeutics: Primary screen using the parental adenocarcinoma cell KB-3-1. 400,000 tested, 1.4% active. Potency, µM (highest dose often 46.1 µM), usual class: cytotoxic. KB-3-1 viability, CellTiter-Glo ATP luminescence, 72 h; also: % is scaled to controls: 0 for no effect and ±100 for the full control effect; nearly all actives have a fitted effect of over 60% in size
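Here the drug-naive KB-3-1 line serves as comparator for MDR sub-line selectivity; cells received compound titrations, 72 h at 37 °C, then CellTiter-Glo readout.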
KB-V1 cytotox: qHTS assay for MDR1-selective chemotherapeutics: Primary screen using the drug-selected MDR subline cells KB-V1 | KB-V1 MDR cells viability, CellTiter-Glo, 72 h | Potency, µM (highest dose often 46.1 µM), hits mostly cytotoxic | 400,000 tested, 3.4% active | AID 1347076, 2019; also: % is scaled to controls: 0 for no effect and ±100 for the full control effect; nearly all actives have a fitted effect of over 60% in size
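Luminescent ATP read-out (CellTiter-Glo, 10 min) measures survival of drug-selected KB-V1 MDR cells after 72 h, 37 degrees C compound exposure. Medium: phenol-red-free DMEM, 10% FBS. Values from fitted concentration-response curves.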
HT1080 IDH1KD tx: qHTS for induction of synthetic lethality in tumor cells producing 2HG: qHTS for the HT-1080-IDH1KD cell line; HT-1080 IDH1 knockdown viability, ATP luminescence, 48 h; Potency, µM (titrated, usually from 46.1 µM), without a hit: at the highest dose activity, negative = toxicity, most hits filed as cytotoxic; 360,000 tested, 2% active;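 also: 0% = DMSO wells and -100% = cell-free medium wells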
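Luminescent ATP read-out (CellTiter-Glo, 10 min at room temperature) after 48 h compound exposure at 37 °C gave viability of IDH1-knockdown HT-1080 cells. Activity was normalised to DMSO and cell-free wells, then fitted as concentration-response curves.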
ATXN2 expr inh: Primary qHTS for Inhibitors of ATXN expression. Potency, µM (series often up to 57 µM), inactives show at the highest dose activity change, negative = inhibition, actives largely listed as inhibitors. AID 1745845, 2022. HEK-293 ATXN2-luciferase reporter, luminescence, 24 h. 360,000 tested, 0.72% active; also: % is scaled to controls: 0 for no effect and ±100 for the full control effect; nearly all actives have a fitted effect of over 55% in size
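ATXN2-luciferase reporter cells (luciferase flanked by upstream and downstream ATXN2 gene portions) were treated 24 h at 37 °C with compounds at up to 57 uM. SteadyGlo luminescence gave expression; GF-AFC fluorescence gave viability.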
An asterisk follows results filed as active; i = inactive; ? = inconclusive; · = no result shown; ! = not confirmed by another sample; [ ] = remark or other dose. Hits are enriched below; roughly 6.2% of the tested compounds scored in any of these assays. Calls follow the shape of the dose curve; as a rule, active = well fitted curve in the direction sought with a large enough effect; inconclusive = small, poorly fitted or top-dose-only effect, or another doubt; inactive = no such curve, though single readings can be large; an effect the other way counts as inactive or inconclusive. Potency is read from the fitted curve at half-maximal effect.

SMILES | HT1080-NT tox | S2 tox | KB-3-1 tox | KB-V1 cytotox | HT1080 IDH1KD tx | ATXN2 expr inh
COc1ccc(NC(=O)Cn2nnc(-c3ccccc3NC(=O)c3ccco3)n2)cc1 | ? | ? | 4.11µM* | ? | ? | ?
OCCN1CCN(Cc2ccc3c(c2)CN(Cc2cccn2-c2ccccn2)CCO3)CC1 | · | i | · | · | · | ·
COc1cccc(NC(=O)c2oc3ccccc3c2NC(=O)Cc2cccc(C)c2)c1 | · | i | i | i | · | -5.4%
CCC(=O)Nc1nc2ccc3sc(C)nc3c2s1 | -21.9% | i | ? | ? | ? | ·
Cc1ccc(NC(=O)C2CCN(S(=O)(=O)c3ccc4[nH]c5c(c4c3)CCCCC5)CC2)cc1 | · | · | i | i | · | ·
Cc1ccc(C)c(NC(=O)c2cnc(N3CCCC3)nc2C)c1 | · | i | i | i | · | -3.7%
COc1cc(-c2nc(C)cnc2C)cc2c1OCCN(C(=O)Cc1cc(OC)c(OC)c(OC)c1)C2 | · | i | · | · | · | ·
COCCCNc1nnc(Cc2ccc(Cl)cc2)c(=O)[nH]1 | 0.92µM* | ? | ? | i | ? | ·
CCOC(=O)c1sc(C)c2c1NC1(CCCCC1)NC2=O | 6.0% | i | i | i | -2.4% | 16.3%
O=C(c1ccccc1)N1N=C(c2ccccc2)CC1c1ccccc1O (centres undefined) | 23.1µM* | i | i | i | 25.9µM* | -14.6%
Cc1cc(C2=NNC(=NC3CC3)SC2)c(C)n1Cc1ccco1 | 7.31µM* | ? | 3.26µM* | 5.17µM* | 7.31µM* | ?
COc1ccc(C(=O)N2CCN(S(=O)(=O)c3ccc(Cl)cc3)CC2)cc1OC | 5.4% | i | i | 14.6µM* | 0.7% | -4.5%
FC(F)(F)c1cccc(-c2nnc(-c3ccccc3)c(N3CCOCC3)n2)c1 | -21.2%[9.24 µM] | i | i | i | -27.5% | -22.2%
Cc1noc(C)c1COc1ccccc1C(=O)Nc1cccc(S(=O)(=O)N(C)C)c1 | 8.2% | i | i | 14.6µM* | 10.0% | 5.3%
COc1cc(-c2noc(C)c2C#CC2(O)CCCCC2)cc(OC)c1OC | -11.4% | i | ? | 14.6µM*! | -23.6% | -2.7%
CS(=O)(=O)Nc1ccc(C2=NN(C(=O)c3ccco3)C(c3ccccc3)C2)cc1 (centres undefined) | -1.3% | i | i | 16.4µM* | -13.0% | 7.2%
C=C(C)COc1ccc(-c2[nH]ncc2-c2ccccc2OC)c(O)c1 | 18.4µM* | ? | ? | ? | 18.4µM* | ?
COc1cc(/C=C/C(=O)c2ccc3c(c2)OCO3)cc(Cl)c1O | ? | · | i | i | 23.1µM* | -6.9%
Cc1cnc(C(=O)OCC(=O)NCc2ccc3c(c2)OCO3)cn1 | 22.5% | i | i | i | 2.6% | 3.3%
CCOC(=O)NC(=O)/C(C#N)=N\Nc1ccc(Cl)cc1 | -0.9% | i | i | i | 1.0% | -24.0%
CCOc1ccccc1C(=O)Nc1ccsc1C(=O)OC | ? | ? | 5.8µM* | 7.31µM* | ? | -20.0%
CCCCN1/C(=C/c2ccc3ccccc3[n+]2CC)Sc2ccccc21 | ? | 15.8µM* | i | i | 14.6µM* | ?
Cc1c(Nc2ncnc3c2cnn3-c2ccccc2)c(=O)n(-c2ccccc2)n1C | -3.2% | i | i | ? | -9.5% | 4.3%
O=C(/C=C/c1ccccc1Cl)NCCc1ccccc1 | 12.5% | i | i | 16.4µM* | -1.2% | 32.5%
CCCOc1ccc(F)cc1-c1cc(C(=O)Nc2ccc(OC)c(OC)c2)[nH]n1 | ? | ? | ? | 20.6µM* | ? | ?
SMILES | HT1080-NT tox | S2 tox | KB-3-1 tox | KB-V1 cytotox | HT1080 IDH1KD tx | ATXN2 expr inh
CC(C)(C)c1ccc(C(=O)C[n+]2ccc(Cl)c3ccc(Cl)cc32)cc1 | · | · | 0.259µM* | ? | · | ·
CCOc1ccc(-c2nn(CC(=O)NC3CCCC3)c3c2cnc2ccc(C)cc23)cc1 | · | i | i | i | · | 0.1%
CC(C)n1ncc2c(C(=O)N3CCN(Cc4ccc(Cl)s4)CC3)cc(C3CC3)nc21 | 2.6% | ? | ? | 8.2µM* | -11.9% | -9.3%
CC(=O)c1ccc(NC(=O)c2ccc3c(=O)n4c(nc3c2)CCCCC4)cc1 | -11.0% | i | i | ? | -1.2% | -35.6%
Cc1c(C(=O)NCc2cccc([N+](=O)[O-])c2)sc(=O)n1Cc1ccc(F)cc1 | -12.4% | i | i | ? | -5.0% | -18.8%
COc1cccc(N/C(SCc2ccccc2C)=C(/C#N)C(=O)NCc2cccs2)c1 | -14.2% | i | i | 5.17µM* | -16.5% | 2.4%
CCN(c1ccccc1)S(=O)(=O)c1ccc(NC(=O)c2nc(SC)ncc2Cl)cc1 | · | ? | i | ? | · | -15.6%
Fc1ccc(Nc2nc(Nc3ccc(F)cc3)nc(N3CCOCC3)n2)cc1 | · | i | i | i | · | -27.8%
CC(=O)c1ccc(NC(=O)C2CCC(CNS(=O)(=O)c3cccc4nsnc34)CC2)cc1 (centres undefined) | · | i | i | i | · | -2.2%
Cc1cccc(C)c1NC(=O)C1(C)CN(S(C)(=O)=O)CC(=O)N1Cc1cccs1 (centres undefined) | 12.8% | · | i | i | 11.6% | ·
CC(C)CC(N)c1csc(NC(=O)Nc2ccccc2C(C)C)n1 (centres undefined) | ? | ? | i | ? | ? | ?
CN1CCCC(n2nc(Cc3ccc(Cl)cc3)c3ccccc3c2=O)CC1 (centres undefined) | 5.17µM* | 31.6µM*! | 6.51µM* | ? | 4.11µM* | 35.5µM*!
O=C(C1CCCN(Cc2ccccc2)C1)N1CCc2ccccc2C1 (centres undefined) | -27.6% | i | i | 23.1µM* | -24.3% | 3.3%
Cc1[nH]nc2c1C(c1ccco1)C(C#N)=C(N)O2 (centres undefined) | -2.4% | i | i | i | -1.2% | 7.6%
Cc1c(C(=O)NCCc2ccncc2)cnn1-c1nccc(-c2ccccc2C(F)(F)F)n1 | · | i | · | · | · | ·
